BoNT-A LC inh2 = blocks Botulinum neurotoxin A light chain protease; multiplex microsphere protease substrate cleavage, flow cytometry; inhibition, % at 10 µM; 360,000 tested, 0.17% active; AID 588499; also: plate controls were buffer without enzyme for full effect and enzyme alone for no effect
SARS 3CLpro inh = SARS-CoV 3CLpro protease inhibition | recombinant SARS-CoV 3CLpro, quenched FRET peptide cleavage | inhibition, % at 6 µM | P0C6X7 | AID 1706 | 290,000 tested, 0.14% active; in the data active = inhibition above about 12%
BoNT F protease = blocks Botulinum neurotoxin F light chain protease; 360,000 tested, 0.22% active; Multiplex microsphere protease cleavage assay, flow cytometry; inhibition, % at 10 µM; AID 588497; in the data active = inhibition above about 35%, passing the limit was not always enough; inconclusive = no clear call, values can overlap the other calls; also: plate controls were buffer without enzyme for full effect and enzyme alone for no effect
Autofluor counter = flagged as autofluorescent in microsphere protease counterscreen. compound autofluorescence counterscreen, microsphere flow cytometry; hits give high values. fluorescence intensity (no concentration beside the values). 360,000 tested, 3.1% active. AID 624483; in the data active = fluorescence intensity above about 16000; inconclusive = no clear call, values can overlap the other calls
CCHF vOTU inh = CCHFV vOTU protease inhibition | Pep-AMC fluorescence | inhibition, % at 11.5 µM | 370,000 tested, 0.55% active; in the data active = inhibition above about 30%; also: 0% = vehicle wells with enzyme and 100% = no enzyme wells
Anthrax LF prot = blocks Bacillus anthracis lethal factor protease; multiplex microsphere protease cleavage assay, LF; inhibition, % at 10 µM; 360,000 tested, 0.12% active; P15917; AID 588501; also: plate controls were buffer without enzyme for full effect and enzyme alone for no effect
An asterisk follows results filed as active; ? = inconclusive; · = no result given. In the library only some 3.9% were active in any assay of this set; here they are far more common. Rule as the data show it, unless noted: active = inhibition above about 30%; inconclusive = no clear call, values can overlap the other calls; inactive = below that.

SMILES	BoNT-A LC inh2	SARS 3CLpro inh	BoNT F protease	Autofluor counter	CCHF vOTU inh	Anthrax LF prot
CCOc1ccc(NC(=O)CSCc2cnn(-c3ccccc3)c2-n2cccc2)cc1	1.2	-1.9	-1.2	19959*	4.5	-1.7
COc1ccccc1N1CCN(C(c2cc3ccc(C)cc3[nH]c2=O)c2nnnn2C2CCCC2)CC1 (stereo unspecified)	4.2	2.8	4.7	14791	5.1	-8.4
N#C/C(=C\c1ccc2c(c1)OCCO2)C(=O)NC1CCCCC1	-0.3	2.4	5.4	2043	27.3	-1.9
CCCc1c(C(=O)N/N=C/c2ccc(OC)c(OCc3ccccc3)c2)nnn1-c1nonc1N	0.2	5.9	5.1	5639	-19.2	-0.3
COc1cc(OC)cc(C(=O)NC(=S)NCc2ccco2)c1	?	6.5	-2.6	16948*	·	-5.9
Cc1ccc(-n2c(SCC(=O)Nc3ccc(OCc4ccccc4)cc3)nnc2-c2cnccn2)cc1	·	·	·	·	25.1	·
CCCCOc1ccc(C(=O)NCC2(c3ccccc3)CCOCC2)cc1	?	0.3	1.6	22415*	6.0	-0.2
COc1ccc(C(C(=O)NC2CCCC2)N(C(=O)c2snc(-c3ccc(F)cc3)c2N)c2cccc(F)c2)cc1 (stereo unspecified)	-1.5	0.3	-0.9	23994*	0.3	-2.0
OC1(c2cccc(C(F)(F)F)c2)CCN(Cc2nnnn2Cc2ccccc2)CC1	-0.4	2.7	5.0	2645	24.1	-0.9
O=S(=O)(Cc1ccccc1)N1CCC(c2nc(-c3cccs3)no2)CC1	?	1.9	7.9	18652*	·	-5.6
CC(=O)Nc1ccc(NC(=O)C(F)(F)F)cc1	?	1.6	-1.0	22771*	-4.0	-1.0
Cc1ccc2c(c1)C(CS(=O)(=O)NCc1ccccc1)NC2 (stereo unspecified)	·	·	·	·	4.3	·
COc1ccc(S(=O)(=O)N2CCC(C(=O)c3ccc4c(c3)OCCO4)CC2)cc1	0.6	-5.2	3.6	9619	1.2	-0.5
COc1ccc(CN2C[C@@]3(O)CC[C@@H](O)[C@@H](OC)[C@@H]3[C@@]2(C)[C@H](O)CC=C(C)C)cc1	·	·	·	·	-1.9	·
COc1cccc(OCCCn2cc(/C=C3/C(=N)N4C=C(C)SC4=NC3=O)c3ccccc32)c1	49.6*	-5.7	-44.6	24218*	-11.2	4.9
Cc1ccccc1CN1CCCCC(NC(=O)c2cc(-c3ccccc3)no2)C1=O (stereo unspecified)	·	·	·	·	4.6	·
CCn1c(Cc2cccs2)nnc1SCC(=O)Nc1ccc(Cl)cc1C	·	·	·	·	-1.4	·
CCCn1nnnc1-c1cc(Cl)cc(Cl)c1	0.3	1.9	0.2	10923	·	0.7
O=C(N=Nc1c(O)[nH]c2c(Cl)cc(Cl)cc12)c1ccccc1O	·	·	·	·	1.1	·
CCCOc1ccc(C(=O)N2CCN(c3ccc(NC(=O)CC)cc3Cl)CC2)cc1	?	-3.0	-4.0	20982*	-4.9	1.3
O=C(CN1CCCC1)Nc1cccc(Cl)c1Cl	5.2	-3.0	?	3964	6.6	-9.6
O=C(N[C@H](Cc1ccccc1)C(=O)N(CCC1=CCCCC1)CC1CC1)[C@H]1O[C@@H](n2ccc(=O)[nH]c2=O)[C@H](O)[C@@H]1O	·	·	·	·	-0.6	·
C=CCN=C1NC(c2ccccc2)C(C(=O)OC)=C(C)N1Cc1ccccc1C(F)(F)F (stereo unspecified)	·	·	·	·	9.5	·
CCC(Oc1cc(Cl)ccc1Cl)C(=O)NN1C(=O)C2C3CCC(C3=C(C)C)C2C1=O (stereo unspecified)	1.0	4.2	35.4*	4726	5.2	-0.3
C=CCn1c(O)c(C=Nc2ccc(N(CC)CC)cc2)c(=O)[nH]c1=O	-1.6	-2.2	-10.0	8838	40.3*	-5.8
SMILES	BoNT-A LC inh2	SARS 3CLpro inh	BoNT F protease	Autofluor counter	CCHF vOTU inh	Anthrax LF prot
Cc1ccc(/C=C2\SC(=S)N(CCC(=O)N3CCCCC3)C2=O)cc1	-0.8	1.0	-16.7	4463	3.2	4.7
COc1ccc(/C=C/C(=O)C2CC2)cc1COc1cccc(C)c1C	4.4	-1.4	3.9	3816	1.3	30.7*
CN1C2CCCC1CC(NC(=O)c1nn(C)c3ccccc13)C2 (stereo unspecified)	·	·	·	·	0.1	·
CCOC(=O)c1ccc(N/C=C/C(=O)c2ccc(OC)c(OC)c2)cc1	4.3	6.1	6.9	19087*	-9.2	2.1
CCOC(=O)COc1ccccc1/C=C1\NC(=O)NC1=O	-0.3	-2.1	0.4	4868	-2.6	2.2
CC1=C(C(=O)N(C)C)CC(CC(=O)NC(c2ccccc2)c2ccccc2)C(=O)N1Cc1ccc(C(C)(C)C)cc1 (stereo unspecified)	-0.1	·	-3.7	2979	12.3	4.9
O=C1CSc2ccc(C(=O)N3CCCC(C(=O)N4CCN(c5ccc(F)cc5)CC4)C3)cc2N1 (stereo unspecified)	·	·	·	·	-4.8	·
COc1ccc(N2CCN(CCCNC(=O)COc3ccc(F)cc3)CC2)cc1	·	·	·	·	-5.5	·
COc1ccc(-c2cnn3c(N)c(S(=O)(=O)C(C)(C)C)cnc23)cc1	?	4.1	0.0	21645*	6.4	-10.2
O=S(=O)(Cc1ccccc1)Nn1cnnc1	-0.5	-2.7	-0.7	22495*	-9.8	0.4
CNc1ccc(Br)cc(C(=O)/C=C/c2cc(OC)ccc2OC)c1=O	24.1	0.5	14.6	17230*	-0.9	28.4
O=S1CCCSC1c1cccnc1 (stereo unspecified)	1.6	1.2	-1.1	21912*	-5.1	-5.1
CCc1ccc(C(=O)CSc2nc3ccccc3c(=O)[nH]2)cc1	0.4	3.1	1.2	21509*	9.5	-6.0
Cc1ccc(C(CC(=O)N2CCNCC2)c2ccccc2)c(O)c1C (stereo unspecified)	0.4	-1.8	-15.1	2861	5.7	0.3
Cc1ccc2c(c1)N(Cc1cccc(F)c1)C(=O)C(C)O2 (stereo unspecified)	1.7	1.4	-10.5	3691	4.9	5.0
O=c1nc(-c2ccccc2Cl)c2cc(F)ccc2[nH]1	-1.4	-2.4	50.7*	4135	-68.1	16.1
Cc1ccccc1OCC(O)Cn1c(=N)n(Cc2ccccc2)c2ccccc21 (stereo unspecified)	0.1	4.7	-3.9	4759	-0.9	-3.4
COC(=O)c1ccc(Cl)c(NC(=O)CN2CCN(C)CC2)c1	?	1.8	-3.3	23083*	1.7	-4.2
Cc1ccc2nc(NCCO)nc(-c3ccccc3)c2c1	1.1	0.9	-0.3	23056*	-62.5	1.4
C=CCNC(=O)COc1ccc(Br)cc1Cl	3.7	6.1	6.2	20768*	-5.8	-10.1
CCOC(=O)/C(C#N)=C/C=C1\C=Cc2ccccc2N1CC	-0.1	0.8	178.5*	119384*	4.1	45.8*
CN(C)CCCNC(=O)C[C@@H]1CC[C@@H]2[C@H](COc3ccc(NC(=O)c4cccc(F)c4)cc3C(=O)N2C)O1	·	·	·	·	-0.6	·
COc1ccccc1CNC(=O)N1CCN(Cc2nc3ccccc3c(=O)[nH]2)CC1	·	·	·	·	-7.2	·
CCOC(=O)[C@]12CCCC=C1N(Cc1ccc(OC)cc1)C(=O)[C@@H]2CC(=O)NCCC(C)C	·	·	·	·	10.0	·

Screening results from PubChem.
